DT40 TDP1 no CPT = qHTS for Inhibitors of human tyrosyl-DNA phosphodiesterase 1 (TDP1): qHTS in cells in absence of CPT; DT40 Tdp1-/- hTDP1 cells, no CPT, ATP luminescence, 48 h; Potency, µM (series often up to 46.2 µM), for inactives: at the top dose activity change, negative = growth inhibition, hits mostly inhibitors; 15% of 420,000 active; AID 686978, 2013; also: nearly all actives have a fitted effect of over 55% in size
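No-CPT arm: Tdp1-/-;hTDP1 DT40 cells (400/well) plus compounds, incubated ≥48 hr at 37 °C. Readout CellTiter-Glo luminescence.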
RORgamma inh = qHTS for inhibitors of ROR gamma transcriptional activity | Drosophila S2 Gal4-RORgamma UAS-luciferase reporter, 20 h | Potency, µM (series often up to 53.6 µM), for inactives: top-dose activity change, negative = inhibition, usual class: inhibitors | 5.4% of 310,000 active; also: nearly all actives have a fitted effect of over 60% in size
Target sequence (P51450 whole entry, looked up, the tested form may be a part): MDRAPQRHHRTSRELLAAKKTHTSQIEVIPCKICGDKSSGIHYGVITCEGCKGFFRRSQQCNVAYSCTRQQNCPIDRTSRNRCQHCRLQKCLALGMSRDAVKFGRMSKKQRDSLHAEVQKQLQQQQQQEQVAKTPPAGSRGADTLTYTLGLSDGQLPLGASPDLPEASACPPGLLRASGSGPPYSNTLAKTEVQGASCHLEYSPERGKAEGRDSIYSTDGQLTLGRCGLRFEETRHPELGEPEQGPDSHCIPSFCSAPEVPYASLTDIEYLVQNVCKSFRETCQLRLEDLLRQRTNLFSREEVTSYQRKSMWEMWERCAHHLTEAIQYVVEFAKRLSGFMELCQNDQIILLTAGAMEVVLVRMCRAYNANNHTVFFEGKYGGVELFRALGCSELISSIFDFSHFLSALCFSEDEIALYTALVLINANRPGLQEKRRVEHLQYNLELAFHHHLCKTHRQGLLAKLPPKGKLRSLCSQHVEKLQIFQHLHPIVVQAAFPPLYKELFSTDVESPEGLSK
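ROR gamma transcriptional activity was tracked as Gal4-UAS luciferase output in stably transfected Drosophila Schneider cells, with compound added 1 hr before 700 uM copper sulfate induction and a 20 hr ambient-temperature incubation.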
VP16 counter = VP16 counterscreen qHTS for inhibitors of ROR gamma transcriptional activity; Potency, µM (series often up to 53.6 µM), inactives show top-dose activity, negative = inhibition, most hits filed as inhibitors; 3.5% of 310,000 active; Drosophila S2 Gal4-VP16 UAS-luciferase, luminescence, 20 h;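 also: Gal4-VP16 expression switched on by copper sulfate through the metallothionein promoter; nearly all actives have a fitted effect of over 50% in size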
TDP1 cell CPT = qHTS for Inhibitors of human tyrosyl-DNA phosphodiesterase 1 (TDP1): qHTS in cells in presence of CPT; Potency, µM (series often up to 46.2 µM), inactives show at the top dose activity change, negative = growth inhibition, hits mostly inhibitors; 12% of 420,000 active; chicken DT40 Tdp1-/-;hTDP1 cells + 20 nM CPT, ATP luminescence, 48 h; AID 686979, 2013; also: nearly all actives have a fitted effect of over 55% in size
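Chicken DT40 Tdp1-/- cells complemented with human TDP1, 400 cells/well, exposed to compounds plus 20 nM camptothecin for at least 48 h at 37 C; viability read as ATP content by CellTiter-Glo luminescence.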
ELG1 DNA repair = qHTS screen for small molecules that inhibit ELG1-dependent DNA repair in human embryonic kidney (HEK293T) cells expressing luciferase-tagged ELG1; HEK293T ELG1-luciferase reporter, luminescence, 16 h; DNA damage induced by 5-fluorouridine; Potency, µM (titrated, usually from 46.1 µM), without a hit: at the top dose activity change, negative = inhibition, actives largely listed as inhibitors; 2.3% of 330,000 active; also: nearly all actives have a fitted effect of over 55% in size
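5-Fluorouridine DNA damage + compound/DMSO, 2,000 cells/well, 16 h, 37 °C/5% CO2. ONE-Glo, 30 min RT, luminescence. Readout = decrease in reporter signal.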
ALOX12 inh = Primary qHTS assay for inhibitors of human arachidonate 12S-lipoxygenase (ALOX12): Round 2; Polyunsaturated fatty acid lipoxygenase ALOX12 (Homo sapiens), P18054; purified 12hLO, xylenol orange hydroperoxide absorbance; 1.1% of 580,000 active; Potency, µM (top dose mostly 108 µM), for inactives: top-dose activity change, negative = inhibition, hits mostly inhibitors
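Purified human 12hLO at 150 nM in 25 mM Hepes, 0.01% Triton X-100, pH 7.0, preincubated 15 min at room temperature with compound. Reaction started with 40 uM arachidonic acid, 30 min at room temperature. Hydroperoxide measured by Fe-xylenol orange, 573/405 nm absorbance ratio.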
An asterisk follows results filed as active; ? = inconclusive; . = not tested or not shown; [ ] = remark or other dose. A selection: hits, their analogues and other compounds. The true share with any hit is near 15%. Calls follow the shape of the dose curve; as a rule, active = well fitted curve in the direction sought with a large enough effect; inconclusive = small, poorly fitted or top-dose-only effect, or another doubt; inactive = no such curve, though single readings can be large; an effect the other way counts as inactive or inconclusive. % is scaled to controls: 0 for no effect and ±100 for the full control effect; potency is read from the fitted curve at half-maximal effect.

SMILES	DT40 TDP1 no CPT	RORgamma inh	VP16 counter	TDP1 cell CPT	ELG1 DNA repair	ALOX12 inh
CC(C)CCN1CCC(N2CCN(C(=O)CCc3ccccc3)CC2)C1=O (stereo not drawn)	.	.	.	.	.	2.7%
CCOC(C(=O)NC(C)CC)(c1ccccc1)c1ccccc1 (stereo not drawn)	.	.	.	.	.	-13.0%
COC(=O)c1ccc(/C=N/OCc2ccc(C(=O)OC)cc2)cc1	.	.	.	.	.	-54.5%
Cc1c(CC(=O)NC2CC2)c(=O)oc2cc(O)c(Cl)cc12	.	.	.	.	.	-6.6%
COC(=O)C1(NC(=O)CCNC(C)=O)CCCCCC1	.	.	.	.	.	0.9%
COc1ccc(CCNC(=O)CCN2C(=O)c3ccccc3C2=O)cc1OC	.	1.0%	-11.2%	.	-1.6%	.
CCC(CC)NC(=O)[C@H]1CCC[C@H]1NC(=O)c1ccc(OC)nc1	.	.	.	.	.	22.7%
Cc1ccc(Cc2c(-c3cccc(Br)c3)nc3c4ccccc4ccn23)cc1	.	.	.	.	.	88.1%
CCN(CC)C(=O)Oc1ccc2c(=O)c(-c3ccc(OC)cc3)c(C(F)(F)F)oc2c1	.	.	.	.	.	4.5%
COc1ccc(-c2nnc(C[C@@H]3C[C@@H](C(C)C)[C@H](CNCc4ccncc4)C=C3C)o2)cc1	.	.	.	.	.	18.5%
CCCCCCCCN1C(=O)[C@H](CC(=O)NCCCC)C[C@@]2(C(=O)OC)CC(C)(C)CC=C12	11.6µM*	.	.	10.3µM*	.	?
Cc1ccc(NC(=O)c2ccccc2NCC(=O)N2CC(=O)Nc3ccccc32)cc1	.	.	.	.	.	4.2%
COCCn1cnnc1SCCOc1ccc(F)cc1	.	.	.	.	.	-0.4%
Cc1ccc(/C=N/n2c(C)nnc2C)o1	?	-30.7%	?	?	?	-7.2%
CN(Cc1cc(=O)n2cc(Cl)ccc2n1)Cc1ccccc1Cl	.	.	.	.	.	2.1%
O=C(CSc1nc2ccccc2c2nc(=O)c(-c3ccccc3)nn12)NCc1ccc(F)cc1	.	.	.	.	.	-51.8%
CCc1ccc(NC(=O)CSC2=Nc3ccccc3C3=NC(CC(=O)NCc4ccc5c(c4)OCO5)C(=O)N23)cc1 (stereo not drawn)	23.1µM*	.	.	?	.	-29.1%
COc1ccc(NC(=O)c2ccco2)cc1NC(=O)COc1ccc(Cl)cc1C	9.2µM*	.	.	10.3µM*	.	?
S=c1[nH]nc(-c2ccccc2)n1/N=C/c1ccc(Cl)cc1	-25.3%	1.12µM*	?	-27.8%	-9.0%	22.4µM*
COc1ccc(S(=O)(=O)Nc2cc3c(C(C)=O)c(C)oc3c3ccccc23)cc1	0.651µM*	-32.9%	4.8%	0.651µM*	11.0%	40.5%
COc1ccc(-c2nc(C)ncc2-c2ccc(Cl)cc2)c(O)c1	-10.8%	19.2%	-3.1%	14.6µM*	-0.8%	5.6%
COc1ccc(-c2nc3n(c2C)Cc2ccccc2-3)cc1	?	11.2µM*	-13.1%	-28.4%	?	14.2%
COc1ccc(Cl)cc1NC(=O)CN(C)S(=O)(=O)c1ccc2c(c1)CCCN2C(C)=O	8.2µM*	.	.	13µM*	.	-15.9%
CCCN1CCCCC12Cc1ccccc1CN(C(=O)C1CCCC1)C2 (stereo not drawn)	.	.	.	.	.	41.0%
CCc1nn(CCCC(=O)NCc2ccc(OC(C)C)cc2)c(=O)c2cc3occc3n12	11.6µM*	0.9%	-11.4%	?	-15.5%	1.2%
SMILES	DT40 TDP1 no CPT	RORgamma inh	VP16 counter	TDP1 cell CPT	ELG1 DNA repair	ALOX12 inh
COc1ccc(C(=O)N[C@@H]2CCC[C@@H]2C(=O)NC2CCCC2)cc1	.	.	.	.	.	-2.5%
O=C1NC[C@H](Cc2ccccc2)N(C[C@H]2CCCN2C[C@H](Cc2ccc(O)cc2)N2C[C@H](Cc3ccc(O)cc3)N(CC3CCCCCC3)C(=O)C2=O)C1=O	?	.	.	?	.	15.8µM*
CCN1CCN(Cc2ccc(NC(=O)c3cc(NC(=O)c4ccno4)cc(OC)c3)cc2C(F)(F)F)CC1	23.1µM*	-9.4%	-0.5%	?	2.3%	?
O=C(NCCc1ccc(Cl)cc1)c1cccn1-c1nnc(N2CCCCC2)s1	23.1µM*	.	.	?	.	?
CCOc1ccc(Cl)cc1-c1cc(C(=O)Nc2ccc(Br)cc2)[nH]n1	18.4µM*	.	.	23.1µM*	.	-22.4%
O=C(NCC1(c2ccccc2)CCCC1)c1ccco1	14.6µM*	14.9%	7.8%	-64.6%	-12.3%	-29.0%
COc1ccc(-c2c(C)c3cc(OC(=O)C(C)C)ccc3oc2=O)cc1	.	.	.	.	.	14.7%
O=C(Cn1c(=O)n(-c2ccc(Cl)cc2)c(=O)c2sc3ccccc3c21)NC1CCCC1	18.4µM*	.	.	13µM*	.	-19.2%
CCOC(=O)C(NC(=O)/C=C/c1ccccc1OC)C(=O)OCC	.	.	.	.	.	11.6%
CC(C(=O)NCCN1CCCC1)C1CCN(C(=O)c2ccc3nc(-c4ccccc4)oc3c2)CC1 (stereo not drawn)	.	.	.	.	.	-0.4%
CCN(CC)c1ccc(/C=N/NC(=O)c2c(Cl)c(C)nn2C)cc1	?	5.62µM*	?	?	?	18.8%
O=C(Cc1ccccc1)Nc1cccc(-c2nc3ncccc3o2)c1	?	4.9%	2.0%	-15.2%	11.6%	-25.0%
O=C1c2cccc3c([N+](=O)[O-])ccc(c23)C(=O)N1c1ccccn1	2.91µM*	0.9%	-8.1%	3.66µM*	?	95.1%[57.4 µM]
Cc1c(Cl)cccc1NC(=O)C(C)n1nnc2sc3c(c2c1=O)CCCC3 (stereo not drawn)	-17.9%	.	.	?	.	-24.4%
CC(C)(C)c1ccc(-c2nc(NCc3cccnc3)c3ccccc3n2)cc1	?	-40.9%	-29.0%	?	?	-8.5%
N#C/C(=C/c1ccc(Sc2nc3ccccc3[nH]2)o1)c1cccc(Br)c1	?	?	?	?	?	0.0%
Cc1cc(C)c2oc(-c3ccc(C)c(NC(=S)NC(=O)c4cccs4)c3)nc2c1	?	2µM*	?	?	14.6%	-22.4%
CC1CCN(c2ccc(/C=C(\C#N)c3nn(-c4ccccc4)c(N)c3C#N)cc2[N+](=O)[O-])CC1	8.2µM*	21.8%	-23.3%	18.4µM*	?	-14.3%
Cn1cnc(S(=O)(=O)N2CCCCC2c2nc(-c3ccncc3)n[nH]2)c1 (stereo not drawn)	.	.	.	.	.	5.9%
CCCC(C)NC(=O)CN(c1ccccc1)S(=O)(=O)N(C)C (stereo not drawn)	.	.	.	.	.	34.7%

Bioassay records: PubChem, National Center for Advancing Translational Sciences (NCATS)
